Among the data in PubChem BioAssay (NCI) are growth values, retold here.

About 83,000 compounds went through this panel and 20% of them were active in at least one assay; those are over-represented in the sample as a whole.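 For each line, cells grew in 96-well plates with the test compound present at a single concentration for 48 hours.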 Values without a mark were called inactive. Activity calls are given as the source filed them. How the source made its calls: active means growth percent below 10; inactive means the rest.

Some test systems named below: BT-549 breast; MDA-MB-435 melanoma; SW-620 colon; MCF7 breast; HCT-116 colon; KM12 colon; HCC-2998 colon.
What all share (assay): NCI-60 one-dose screen, 48 h (100 = growth as untreated, 0 = no growth, -100 = all killed)
Holding throughout (details): 10 µM unless noted

Turning to `CC1=C(C)C(=O)C(Nc2cccc(C(F)(F)F)c2)=C(Cl)C1=O`, the growth is 121% in the test on BT-549 breast; 98.5% in the test on MDA-MB-435 melanoma; 17.1% with SW-620 colon; 35.4% with MCF7 breast; 33.9% with HCT-116 colon; 67.2% in the test with KM12 colon.

`Cn1c(SCC(=O)c2cccs2)nc2ccccc2c1=O`: the growth in the test with BT-549 breast is 108%; in the test with MDA-MB-435 melanoma it was 103%; in the test on SW-620 colon, 99.7%; in the test with MCF7 breast, 62.4%; in the test on HCT-116 colon it was 93.9%; in the test with KM12 colon, 99.1%.

On to `CC(=O)Oc1ccccc1C(=O)Nc1ccc(C(=O)/C=C/c2cccs2)cc1`, for which the growth was 99.2% in the test with BT-549 breast; 97.8% with MDA-MB-435 melanoma; 107% in the test with SW-620 colon; 93% with MCF7 breast; 108% with HCT-116 colon; 109% in the test on HCC-2998 colon. Moreover, the growth in the test with KM12 colon is 102%.

Take `COc1ccc(/C=C2\SC(=Nc3cc(C)on3)NC2=O)cc1`: the growth was 88.1% in the test with BT-549 breast; 104% with MDA-MB-435 melanoma; 99% in the test on SW-620 colon; 96.1% in the test on HCT-116 colon; 108% in the test with HCC-2998 colon; 108% in the test on KM12 colon.

Turning to `Cc1ccccc1NC(=O)/C=C/c1ccc(OCCOc2ccc3c(C)cc(=O)oc3c2)cc1`, the growth with BT-549 breast is 87.8%; in the test on MDA-MB-435 melanoma, 90.4%; with SW-620 colon, 98.6%; in the test on HCT-116 colon, 97.7%; in the test on HCC-2998 colon it was 114%.

In the case of `O=C(Nc1nc2ccc(O)cc2s1)c1cccc(C(F)(F)F)c1`, the growth in the test on BT-549 breast was 84.4%; with SW-620 colon, 52.1%; in the test with MCF7 breast, 73.7%; in the test with HCT-116 colon, 57.6%.

For `CCOc1ccc2nc(NC(=O)c3ccc(C(F)(F)F)cc3)sc2c1`, the growth in the test on BT-549 breast was 98.5%; with MDA-MB-435 melanoma, 96.6%; with SW-620 colon, 103%; with HCT-116 colon, 102%; in the test on KM12 colon it was 103%.

Regarding `Oc1c(Cl)cc(Cl)c2ccc(CN3CCCCC3)nc12`, the growth is 89.1% with BT-549 breast; 42.1% in the test on MDA-MB-435 melanoma; 30.4% in the test with SW-620 colon; 21.3% in the test on HCT-116 colon; 65% with HCC-2998 colon; 30.7% in the test on KM12 colon.

Take `CCOC(=O)c1csc(NC(=O)CSc2nc3sc4c(c3c(=O)n2-c2ccc(Cl)cc2)CCCC4)n1`: the growth was 99% with BT-549 breast; 93.6% in the test on MDA-MB-435 melanoma; 103% in the test on SW-620 colon; 105% in the test on HCT-116 colon; 121% with HCC-2998 colon.

Consider `C[C@@H]1CN(c2ccc3ncc(C#Cc4cncc(C(=O)Nc5ccc(CN6CCN(C)CC6)c(C(F)(F)F)c5)c4)n3n2)C[C@H](C)O1`, for which the growth was -27.2% (active) with BT-549 breast; -90.1% (active) with MDA-MB-435 melanoma; -52.3% (active) in the test on SW-620 colon; -71.4% (active) in the test on HCT-116 colon; -30% (active) in the test on HCC-2998 colon; -7.61% (active) with KM12 colon.

Take `COc1ccc(/C=C2\SC(=Nc3cc(C)[nH]n3)NC2=O)cc1`: the growth was 90.5% with BT-549 breast; 92.4% in the test on MDA-MB-435 melanoma; 97.1% in the test on SW-620 colon; 97.2% in the test with HCT-116 colon; 99.8% in the test with HCC-2998 colon; 89.8% with KM12 colon.

As to `COc1ccc(-c2cc(C(=O)N=Nc3c(O)[nH]c4ccccc34)c3ccccc3n2)cc1OC`, the growth was 113% in the test on BT-549 breast; 98.1% with MDA-MB-435 melanoma; 93.8% in the test with SW-620 colon; 101% in the test on HCT-116 colon; 97.8% in the test on HCC-2998 colon; 92% with KM12 colon.

Take `CC(C)Sc1nc(Nc2ccc(S(N)(=O)=O)cc2)c(C#N)c(-c2ccc(F)cc2)n1`: the growth in the test on BT-549 breast is 53.3%; with MDA-MB-435 melanoma, 49.9%; with SW-620 colon, 24.3%; in the test with MCF7 breast, 31.6%; in the test with HCC-2998 colon it was 58.8%; with KM12 colon, 48.8%.

Turning to `CN1CCN(Cc2ccc(NC(=O)c3cncc(C#Cc4cnc5ccc(N6CCSCC6)nn45)c3)cc2C(F)(F)F)CC1`, the growth is 40.5% with BT-549 breast; -73.4% (active) in the test with MDA-MB-435 melanoma; -3.56% (active) with SW-620 colon; -51.8% (active) in the test on HCT-116 colon; -51.2% (active) with HCC-2998 colon; -22.5% (active) in the test on KM12 colon.

As to `COc1cccc(NC2=CC(=O)C(C)=C(C)C2=O)c1`, the growth was 127% with BT-549 breast; 7.25% (active) in the test with MDA-MB-435 melanoma; 102% with SW-620 colon; 10.5% with HCT-116 colon; 98.4% in the test with KM12 colon.

In the case of `Nc1c(C(=O)c2ccc(Br)cc2)oc2nc(-c3cnccn3)cc(-c3cccs3)c12`, the growth in the test with BT-549 breast is 103%; in the test with MDA-MB-435 melanoma it was 102%; in the test on SW-620 colon it was 98.8%; with HCT-116 colon, 96.8%; in the test with HCC-2998 colon, 113%; with KM12 colon it was 99.8%.

As to `COc1ccc(-c2nc3ccc(-c4nnc(SCC(=O)Nc5ccc(C(=O)/C=C/c6ccccc6)cc5)o4)cc3[nH]2)cc1OC`, the growth is 94.1% in the test on BT-549 breast; 106% with MDA-MB-435 melanoma; 104% in the test on SW-620 colon; 89.7% in the test on HCT-116 colon; 123% in the test on HCC-2998 colon; 99% in the test with KM12 colon.

In the case of `Clc1ccc2c(NCCCN3CCOCC3)c3oc4ccccc4c3nc2c1`, the growth in the test on BT-549 breast is 104%; in the test on MDA-MB-435 melanoma, 36%; in the test with SW-620 colon it was 21.8%; in the test with HCT-116 colon, 20.1%; in the test on HCC-2998 colon it was 50.4%; in the test with KM12 colon, 32%.

As to `C#Cc1nc(C2=C(C)/C(=N/OCc3ccccc3)CC2)cs1`, the growth in the test on BT-549 breast was 58.1%; with MDA-MB-435 melanoma, 80.1%; in the test on SW-620 colon, 85.6%; with HCT-116 colon, 40.6%; with HCC-2998 colon, 99.8%; in the test with KM12 colon it was 19.6%.

For `CCN(CC)c1ccc(C=O)c(OCc2cn(CC(=O)Nc3ccc(Cl)cc3)nn2)c1`, the growth with BT-549 breast is 81.4%; in the test on MDA-MB-435 melanoma it was 79.8%; in the test with SW-620 colon it was 85.6%; with HCT-116 colon, 47.3%; in the test with HCC-2998 colon, 86.1%; with KM12 colon, 70.4%.

Turning to `COc1ccc(NC(=O)c2sc3nc(-c4cnccn4)cc(-c4cccs4)c3c2N)cc1`, the growth with BT-549 breast was 42.4%; in the test on MDA-MB-435 melanoma it was 71.5%; in the test on SW-620 colon, 65.2%; in the test on HCT-116 colon it was 61.9%; in the test on HCC-2998 colon, 67.5%; with KM12 colon, 61%.

As for `CS(=O)(=O)Nc1ccc(-c2nn(-c3ccc(S(C)(=O)=O)cc3)cc2/C=C/C(=O)c2ccc(NC(=O)CO[N+](=O)[O-])cc2)cc1`, the growth with BT-549 breast is 98.7%; in the test on MDA-MB-435 melanoma, 106%; with SW-620 colon it was 113%; with HCT-116 colon, 103%; in the test on HCC-2998 colon, 101%; in the test with KM12 colon it was 106%.

Regarding `CCCCCCNC(=O)Oc1ccc(/C(=C(/C)c2ccccc2)c2ccc(OCCN3CCCCCC3)cc2)cc1`, the growth in the test with BT-549 breast is 66.7%; with MDA-MB-435 melanoma it was 49.6%; with SW-620 colon, -35.2% (active); in the test on HCT-116 colon, 23.8%; with HCC-2998 colon, 56.7%; in the test with KM12 colon, 32.3%.

As to `[Cl][Ru].c1ccc(-c2cc(-c3ccccn3)nc(-c3ccccn3)c2)cc1.c1ccc(-c2ccnc3c2ccc2c(-c4ccccc4)ccnc23)cc1`, the growth in the test with BT-549 breast is -94.6% (active); in the test on MDA-MB-435 melanoma, -62.2% (active); in the test on SW-620 colon it was -56.7% (active); in the test with HCT-116 colon, -79% (active); in the test with HCC-2998 colon it was -72.9% (active); in the test with KM12 colon it was -70.8% (active).
